# In PubChem BioAssay (EPA / NIEHS):
# Inconclusive results are not listed. Activity calls are given as the source filed them. Rule for the calls: active = hit-call score of the fitted dose curve at least 0.9, where 1 is the maximum; inconclusive = response in the unintended direction; inactive = score below 0.9.
# Assays:
# [1] = molecular target: human Thyroid hormone Receptor beta (TRb), THRB (gene 7068) (UniProt P10828); test: ATG_hTRb_XSP1: Attagene TRANS-FACTORIAL Multi-Species (XSP1) HepG2 Assay for human Thyroid hormone Receptor beta (TRb) (AID 2283808)
# Summary of the method: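 Readout is reporter mRNA induction measured by RT-PCR, fluorescent labelling and capillary electrophoresis, fitted upward relative to DMSO. Transiently transfected human HepG2 cells expressing NR-Gal4 chimeras were dosed for 24 h, medium containing 3 nM 6-alpha-fluorotestosterone.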
# [2] = molecular target: zebrafish Thyroid Hormone Receptor beta (TRb), thrb (gene 30607) (UniProt Q9PVE4); test: ATG_zfTRb_XSP1: Attagene TRANS-FACTORIAL Multi-Species (XSP1) HepG2 Assay for zebrafish Thyroid Hormone Receptor beta (TRb) (AID 2283809)
# Summary of the method: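 HepG2 cells transiently transfected with multiplexed GAL4-UAS reporter units expressing chimeric zebrafish TRb–Gal4. Dosed 24 h with 3 nM 6-alpha-fluorotestosterone present; reporter mRNA measured by RT-PCR, HpaI digestion and capillary electrophoresis; gain of signal versus DMSO.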
# [3] = ATG_XTT_Cytotoxicity_XSP1: Cytotoxicity Assessment in the Attagene TRANS-FACTORIAL Multi-Species (XSP1) HepG2 Assay (AID 2283810)
# Summary of the method: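 XTT viability readout taken at 24 hours post-dosing in HepG2 liver cells co-treated with 3 nM 6-alpha-fluorotestosterone. Signal loss relative to DMSO controls reflects cytotoxicity.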
# [4] = ATG_M_06_XSP2: Attagene TRANS-FACTORIAL Multi-Species (XSP2) HepG2 Assay for M06 Transcription Factor (Internal Marker) (AID 2283811);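 note: internal background marker reporter mRNA measured by RT-PCR and capillary electrophoresis; hits are increases in signal above the DMSO baseline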
# Summary of the method: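 Cells of the human liver line HepG2 carried transfected reporter transcription units and were treated for 24 h. Induced reporter transcripts were detected by fluorescence after RT-PCR and capillary electrophoresis, with activity fitted in the gain direction against DMSO.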
# [5] = test system: turtle Estrogen Receptor (ERa), gene 101933533; test: ATG_trERa_XSP2: Attagene TRANS-FACTORIAL Multi-Species (XSP2) HepG2 Assay for turtle Estrogen Receptor (ERa) (AID 2283812);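 note: actives raise reporter signal above DMSO so AC50 reflects agonist activity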
# Summary of the method: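 Readout is reporter mRNA quantified by RT-PCR with capillary electrophoresis after 24 h compound exposure, increase relative to DMSO. Uses transiently transfected human HepG2 liver cells carrying a chimeric turtle ERa-Gal4 receptor driving GAL4-UAS reporters.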
# [6] = molecular target: Estrogen receptor beta (Homo sapiens) (UniProt Q92731); test: ATG_hERb_XSP2: Attagene TRANS-FACTORIAL Multi-Species (XSP2) HepG2 Assay for human Estrogen Receptor (ERb) (AID 2283813);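 note: actives raise reporter mRNA above DMSO so AC50 reflects agonist induction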
# Summary of the method: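 Transient TRANS reporter system in HepG2: after 24 h of chemical, RNA is reverse-transcribed, reporter cDNA amplified, FAM-labelled and sized by capillary electrophoresis. Induction of the human ERb-Gal4 reporter is measured relative to DMSO.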
# [7] = molecular target: GAL4 Transcription Factor (Internal Marker), GAL4 (gene 855828) (UniProt P04386); test: ATG_GAL4_XSP2: Attagene TRANS-FACTORIAL Multi-Species (XSP2) HepG2 Assay for GAL4 Transcription Factor (Internal Marker) (AID 2283814);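 note: GAL4 reporter mRNA background control in MRTU transfected cells not a receptor target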
# Summary of the method: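 Background-control readout: gain-of-signal fitted against DMSO. After 24 h exposure of transfected HepG2 (MRTU, GAL4-UAS reporters; 3 nM 6-alpha-fluorotestosterone, 1.5 nM norgestrel present), transcripts quantified by RT-PCR and capillary electrophoresis fluorescence.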
# [8] = test system: turtle Androgen Receptor (AR), gene 101947425; test: ATG_trAR_XSP2: Attagene TRANS-FACTORIAL Multi-Species (XSP2) HepG2 Assay for turtle Androgen Receptor (AR) (AID 2283815)
# Summary of the method: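 Reporter transcripts were quantified via RT-PCR and capillary electrophoresis and fitted upward against DMSO. Transiently transfected human HepG2 cells carrying NR-Gal4 chimeras were exposed 24 h, with 3 nM 6-alpha-fluorotestosterone plus 1.5 nM norgestrel added.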
# [9] = molecular target: chicken Estrogen Receptor (ERa), ESR1 (gene 396099) (UniProt P06212); test: ATG_chERa_XSP2: Attagene TRANS-FACTORIAL Multi-Species (XSP2) HepG2 Assay for chicken Estrogen Receptor (ERa) (AID 2283817);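 note: actives raise reporter signal above DMSO so AC50 reflects ER activation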
# Summary of the method: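 Exogenous chicken ERa-Gal4 chimera activity was assessed in transfected human liver HepG2 cells after 24 h of treatment. Induced reporter mRNA was quantified fluorescently by capillary electrophoresis, with DMSO as baseline.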
# [10] = test system: zebrafish Estrogen Receptor (ER2a), gene 317734; test: ATG_zfER2a_XSP2: Attagene TRANS-FACTORIAL Multi-Species (XSP2) HepG2 Assay for zebrafish Estrogen Receptor (ER2a) (AID 2283818);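 note: hits raise reporter mRNA so AC50 reflects activation of zebrafish ER2a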
# Summary of the method: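 Multiplexed trans-reporter readout: RT-PCR then capillary electrophoresis of reporter transcripts after 24 h compound treatment. Human HepG2 carries transfected zebrafish ER2a-Gal4 chimera; 3 nM 6-alpha-fluorotestosterone plus 1.5 nM norgestrel present. Induction scored against DMSO.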
# [11] = test system: chicken Androgen Receptor (AR), gene 422165; test: ATG_chAR_XSP2: Attagene TRANS-FACTORIAL Multi-Species (XSP2) HepG2 Assay for chicken Androgen Receptor (AR) (AID 2283819);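 note: hits raise reporter mRNA above DMSO so potency is for activation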
# Summary of the method: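 Readout is reporter mRNA induction via RT-PCR/capillary electrophoresis after 24 h chemical exposure, positive direction relative to DMSO. Transiently transfected HepG2 express chimeric chicken AR–GAL4; AR stimulated by 3 nM 6-alpha-fluorotestosterone and 1.5 nM norgestrel.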
# [12] = test system: frog Estrogen Receptor (ER), gene 398734; test: ATG_frER1_XSP2: Attagene TRANS-FACTORIAL Multi-Species (XSP2) HepG2 Assay for frog Estrogen Receptor (ER) (AID 2283821);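 note: hits raise reporter mRNA above DMSO baseline so potency means agonist or activator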
# Summary of the method: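 Gain-of-signal mRNA reporter assay, HepG2 human liver cells, 24 h dosing; transcripts read by fluorescent RT-PCR fragment analysis, DMSO as negative control.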
# [13] = test system: zebrafish Estrogen Receptor (ER2b), gene 317733; test: ATG_zfER2b_XSP2: Attagene TRANS-FACTORIAL Multi-Species (XSP2) HepG2 Assay for zebrafish Estrogen Receptor (ER2b) (AID 2283823);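 note: fitted upward as reporter gain over DMSO so potency reflects activation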
# Summary of the method: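 In this multiplexed trans-activation format, HepG2 cells expressing exogenous NR-Gal4 fusions drive GAL4-UAS reporters. Exposure lasts 24 h, and reporter mRNA induction is read by RT-PCR with capillary electrophoresis detection.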
# [14] = molecular target: Estrogen receptor (Homo sapiens) (UniProt P03372); test: ATG_hERa_XSP2: Attagene TRANS-FACTORIAL Multi-Species (XSP2) HepG2 Assay for human Estrogen Receptor (ERa) (AID 2283827)
# Summary of the method: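 Trans-activation of exogenous human ERa-Gal4 chimera read in HepG2 as reporter transcript after 24 h exposure; medium included 3 nM 6-alpha-fluorotestosterone and 1.5 nM norgestrel. Quantified by RT-PCR with capillary electrophoresis, positive-direction fitting against DMSO.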
# [15] = test system: frog Estrogen Receptor (ER2), gene 100174814; test: ATG_frER2_XSP2: Attagene TRANS-FACTORIAL Multi-Species (XSP2) HepG2 Assay for frog Estrogen Receptor (ER2) (AID 2283828)
# Summary of the method: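 Induction of reporter mRNA, baseline set by DMSO, is the endpoint. The panel was run in transfected HepG2 cells over 24 h, with 3 nM 6-alpha-fluorotestosterone and 1.5 nM norgestrel present to stimulate androgen receptor.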
# [16] = molecular target: Peroxisome proliferator-activated receptor gamma (Homo sapiens) (UniProt P37231); test: ATG_hPPARg_XSP2: Attagene TRANS-FACTORIAL Multi-Species (XSP2) HepG2 Assay for human Peroxisome Proliferator-activated Receptor gamma (PPARg) (AID 2283829);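 note: actives raise reporter mRNA above DMSO so AC50 reflects PPARg activation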
# Summary of the method: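 Multiplexed transactivation in transfected HepG2 liver cells. Gal4-chimeric receptor activity reported as induced reporter transcript after 24 h.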
# [17] = molecular target: mouse Peroxisome Proliferator-activated Receptor gamma (PPARg), Pparg (gene 19016) (UniProt P37238); test: ATG_mPPARg_XSP2: Attagene TRANS-FACTORIAL Multi-Species (XSP2) HepG2 Assay for mouse Peroxisome Proliferator-activated Receptor gamma (PPARg) (AID 2283830);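 note: hits are gains in reporter mRNA above DMSO so AC50 marks activation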
# Summary of the method: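 Multiplexed TRANS reporter readout: after 24 h chemical exposure of transfected HepG2 cells (with 3 nM 6-alpha-fluorotestosterone, 1.5 nM norgestrel present), RNA reverse-transcribed, amplified, 6-FAM-labelled and resolved by capillary electrophoresis; mouse PPARg-Gal4 induction scored against DMSO.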
# [18] = molecular target: Nuclear receptor subfamily 1 group I member 2 (Mus musculus) (UniProt O54915); test: ATG_mPXR_XSP2: Attagene TRANS-FACTORIAL Multi-Species (XSP1) HepG2 Assay for mouse Pregnane X Receptor (PXR) (AID 2283831)
# Summary of the method: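 Human liver HepG2 cells expressing exogenous receptor-GAL4 chimeras were exposed to test chemicals for 24 h. Induction of reporter mRNA was scored as gain of fluorescence signal over DMSO controls.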
# [19] = molecular target: zebrafish Thyroid Hormone Receptor alpha (TRa), thraa (gene 30670) (UniProt Q98867); test: ATG_zfTRa_XSP2: Attagene TRANS-FACTORIAL Multi-Species (XSP1) HepG2 Assay for zebrafish Thyroid Hormone Receptor alpha (TRa) (AID 2283832);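 note: actives raise zebrafish TRa-Gal4 reporter transcript above DMSO baseline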
# Summary of the method: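 Multiplexed TRANS reporter format in HepG2; the medium also contained 3 nM 6-alpha-fluorotestosterone and 1.5 nM norgestrel. Reporter mRNA after 24 h read by RT-PCR and capillary electrophoresis, scored as induction over DMSO.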
# [20] = molecular target: zebrafish Estrogen Receptor (ER1), esr1 (gene 259252) (UniProt P57717); test: ATG_zfER1_XSP2: Attagene TRANS-FACTORIAL Multi-Species (XSP2) HepG2 Assay for zebrafish Estrogen Receptor (ER1) (AID 2283816)
# Summary of the method: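 After 24 h compound exposure, RNA from transfected HepG2 cells was reverse-transcribed and reporter transcripts resolved by capillary electrophoresis. The TRANS format reads exogenous zebrafish ER1-Gal4 chimera activity on GAL4-UAS elements; gain of signal against DMSO.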
# Sequence of mouse Peroxisome Proliferator-activated Receptor gamma (PPARg), Pparg (gene 19016) (P37238 whole entry, looked up, the tested form may be a part): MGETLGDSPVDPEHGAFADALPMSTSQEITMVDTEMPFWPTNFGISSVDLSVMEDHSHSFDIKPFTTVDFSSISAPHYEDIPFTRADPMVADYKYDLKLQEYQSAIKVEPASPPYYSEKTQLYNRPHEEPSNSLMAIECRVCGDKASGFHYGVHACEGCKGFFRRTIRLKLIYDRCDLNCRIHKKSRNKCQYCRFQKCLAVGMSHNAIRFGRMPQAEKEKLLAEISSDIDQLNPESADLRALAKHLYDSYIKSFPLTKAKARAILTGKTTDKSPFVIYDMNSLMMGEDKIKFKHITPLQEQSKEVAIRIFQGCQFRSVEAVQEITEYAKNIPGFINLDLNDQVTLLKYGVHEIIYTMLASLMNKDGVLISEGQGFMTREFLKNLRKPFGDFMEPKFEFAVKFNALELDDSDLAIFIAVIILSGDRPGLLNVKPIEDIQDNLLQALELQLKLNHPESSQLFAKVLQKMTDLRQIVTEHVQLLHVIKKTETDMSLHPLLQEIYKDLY
# Sequence of human Thyroid hormone Receptor beta (TRb), THRB (gene 7068) (P10828 whole entry, looked up, the tested form may be a part): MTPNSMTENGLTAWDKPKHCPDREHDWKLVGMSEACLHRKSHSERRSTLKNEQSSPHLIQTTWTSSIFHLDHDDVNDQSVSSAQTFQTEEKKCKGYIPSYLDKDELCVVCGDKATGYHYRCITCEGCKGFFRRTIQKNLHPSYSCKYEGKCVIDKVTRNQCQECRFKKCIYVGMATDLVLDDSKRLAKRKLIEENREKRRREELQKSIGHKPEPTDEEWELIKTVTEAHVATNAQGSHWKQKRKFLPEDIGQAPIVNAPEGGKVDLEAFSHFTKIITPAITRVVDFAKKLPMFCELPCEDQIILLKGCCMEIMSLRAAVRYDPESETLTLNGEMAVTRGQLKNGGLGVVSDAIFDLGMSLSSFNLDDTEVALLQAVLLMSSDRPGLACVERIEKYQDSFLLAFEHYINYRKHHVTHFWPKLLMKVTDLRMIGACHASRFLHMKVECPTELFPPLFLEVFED
# Sequence of zebrafish Thyroid Hormone Receptor beta (TRb), thrb (gene 30607) (Q9PVE4 whole entry, looked up, the tested form may be a part): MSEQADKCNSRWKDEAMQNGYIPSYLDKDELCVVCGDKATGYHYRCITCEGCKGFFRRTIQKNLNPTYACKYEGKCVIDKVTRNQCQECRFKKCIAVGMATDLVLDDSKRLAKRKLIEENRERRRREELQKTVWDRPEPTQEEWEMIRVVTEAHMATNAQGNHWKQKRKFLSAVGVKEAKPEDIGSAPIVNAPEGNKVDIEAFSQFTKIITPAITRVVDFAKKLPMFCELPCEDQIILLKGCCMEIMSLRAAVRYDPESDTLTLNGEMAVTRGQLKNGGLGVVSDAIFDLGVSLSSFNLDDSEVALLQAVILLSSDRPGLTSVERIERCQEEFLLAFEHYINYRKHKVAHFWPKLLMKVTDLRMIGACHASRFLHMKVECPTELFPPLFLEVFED
# Sequence of Peroxisome proliferator-activated receptor gamma (Homo sapiens) (P37231 whole entry, looked up, the tested form may be a part): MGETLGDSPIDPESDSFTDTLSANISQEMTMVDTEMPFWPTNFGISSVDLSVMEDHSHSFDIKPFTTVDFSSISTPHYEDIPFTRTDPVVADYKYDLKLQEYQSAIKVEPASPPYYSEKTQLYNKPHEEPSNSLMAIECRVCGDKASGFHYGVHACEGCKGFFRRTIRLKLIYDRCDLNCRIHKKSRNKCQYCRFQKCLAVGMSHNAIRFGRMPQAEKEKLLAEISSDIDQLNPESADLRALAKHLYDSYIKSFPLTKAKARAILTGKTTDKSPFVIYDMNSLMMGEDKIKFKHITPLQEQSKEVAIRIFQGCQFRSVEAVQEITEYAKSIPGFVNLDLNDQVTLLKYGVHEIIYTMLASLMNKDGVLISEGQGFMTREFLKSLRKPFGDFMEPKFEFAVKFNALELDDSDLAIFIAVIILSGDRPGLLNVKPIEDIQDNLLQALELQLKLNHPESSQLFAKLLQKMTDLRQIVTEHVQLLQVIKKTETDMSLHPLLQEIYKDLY
# Sequence of Nuclear receptor subfamily 1 group I member 2 (Mus musculus) (O54915 whole entry, looked up, the tested form may be a part): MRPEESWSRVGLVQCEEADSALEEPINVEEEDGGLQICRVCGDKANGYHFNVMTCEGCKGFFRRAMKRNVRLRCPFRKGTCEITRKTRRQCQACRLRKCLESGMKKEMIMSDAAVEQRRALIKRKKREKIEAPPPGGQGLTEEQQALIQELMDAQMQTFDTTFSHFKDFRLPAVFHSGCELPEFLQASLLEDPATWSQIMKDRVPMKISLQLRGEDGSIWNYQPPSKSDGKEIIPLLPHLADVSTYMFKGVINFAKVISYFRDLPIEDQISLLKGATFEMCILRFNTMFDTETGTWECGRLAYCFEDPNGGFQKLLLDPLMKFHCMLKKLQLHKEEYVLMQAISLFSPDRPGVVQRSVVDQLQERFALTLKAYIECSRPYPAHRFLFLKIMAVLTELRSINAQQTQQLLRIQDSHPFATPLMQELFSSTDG
# Sequence of zebrafish Thyroid Hormone Receptor alpha (TRa), thraa (gene 30670) (Q98867 whole entry, looked up, the tested form may be a part): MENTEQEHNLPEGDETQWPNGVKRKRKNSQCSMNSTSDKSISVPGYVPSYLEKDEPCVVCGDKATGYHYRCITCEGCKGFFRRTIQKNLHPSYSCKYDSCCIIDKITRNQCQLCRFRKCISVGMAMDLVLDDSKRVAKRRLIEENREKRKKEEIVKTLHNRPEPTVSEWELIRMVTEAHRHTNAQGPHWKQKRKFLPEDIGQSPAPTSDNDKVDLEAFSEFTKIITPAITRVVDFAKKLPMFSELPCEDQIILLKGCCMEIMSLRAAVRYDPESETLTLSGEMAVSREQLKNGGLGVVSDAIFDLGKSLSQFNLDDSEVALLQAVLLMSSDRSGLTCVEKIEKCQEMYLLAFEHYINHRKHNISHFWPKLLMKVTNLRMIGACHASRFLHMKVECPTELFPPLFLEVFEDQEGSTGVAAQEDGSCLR
# Sequence of Estrogen receptor (Homo sapiens) (P03372 whole entry, looked up, the tested form may be a part): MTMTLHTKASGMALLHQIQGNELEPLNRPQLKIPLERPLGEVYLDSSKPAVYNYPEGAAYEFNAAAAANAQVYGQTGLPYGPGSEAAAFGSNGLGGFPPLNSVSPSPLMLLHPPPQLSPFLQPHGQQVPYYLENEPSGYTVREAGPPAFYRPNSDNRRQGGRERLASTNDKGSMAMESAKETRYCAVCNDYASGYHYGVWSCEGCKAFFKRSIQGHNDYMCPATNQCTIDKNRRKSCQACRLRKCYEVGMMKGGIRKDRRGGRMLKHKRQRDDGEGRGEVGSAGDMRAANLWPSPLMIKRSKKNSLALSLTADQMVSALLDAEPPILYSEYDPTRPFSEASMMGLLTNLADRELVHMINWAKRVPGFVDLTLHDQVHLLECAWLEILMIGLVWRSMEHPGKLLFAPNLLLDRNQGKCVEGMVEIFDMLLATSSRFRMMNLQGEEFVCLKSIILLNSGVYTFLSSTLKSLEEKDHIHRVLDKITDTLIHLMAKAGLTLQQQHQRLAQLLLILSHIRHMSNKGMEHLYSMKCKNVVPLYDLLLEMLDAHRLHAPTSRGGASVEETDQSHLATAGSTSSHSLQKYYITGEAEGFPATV
# Sequence of Estrogen receptor beta (Homo sapiens) (Q92731 whole entry, looked up, the tested form may be a part): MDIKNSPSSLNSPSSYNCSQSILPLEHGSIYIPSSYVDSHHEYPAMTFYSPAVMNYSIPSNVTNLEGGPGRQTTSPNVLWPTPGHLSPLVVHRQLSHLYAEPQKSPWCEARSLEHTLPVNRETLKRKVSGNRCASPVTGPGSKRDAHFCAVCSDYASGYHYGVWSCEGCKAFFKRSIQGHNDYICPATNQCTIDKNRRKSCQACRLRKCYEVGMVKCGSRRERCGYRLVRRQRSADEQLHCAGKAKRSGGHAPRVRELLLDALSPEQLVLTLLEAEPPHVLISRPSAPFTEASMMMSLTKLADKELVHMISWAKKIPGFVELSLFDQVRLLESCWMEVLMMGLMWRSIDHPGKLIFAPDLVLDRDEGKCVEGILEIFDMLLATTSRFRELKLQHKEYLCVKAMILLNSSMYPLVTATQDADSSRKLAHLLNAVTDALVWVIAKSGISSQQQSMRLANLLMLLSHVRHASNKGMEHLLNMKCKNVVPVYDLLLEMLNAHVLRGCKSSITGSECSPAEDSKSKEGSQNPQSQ
# Sequence of chicken Estrogen Receptor (ERa), ESR1 (gene 396099) (P06212 whole entry, looked up, the tested form may be a part): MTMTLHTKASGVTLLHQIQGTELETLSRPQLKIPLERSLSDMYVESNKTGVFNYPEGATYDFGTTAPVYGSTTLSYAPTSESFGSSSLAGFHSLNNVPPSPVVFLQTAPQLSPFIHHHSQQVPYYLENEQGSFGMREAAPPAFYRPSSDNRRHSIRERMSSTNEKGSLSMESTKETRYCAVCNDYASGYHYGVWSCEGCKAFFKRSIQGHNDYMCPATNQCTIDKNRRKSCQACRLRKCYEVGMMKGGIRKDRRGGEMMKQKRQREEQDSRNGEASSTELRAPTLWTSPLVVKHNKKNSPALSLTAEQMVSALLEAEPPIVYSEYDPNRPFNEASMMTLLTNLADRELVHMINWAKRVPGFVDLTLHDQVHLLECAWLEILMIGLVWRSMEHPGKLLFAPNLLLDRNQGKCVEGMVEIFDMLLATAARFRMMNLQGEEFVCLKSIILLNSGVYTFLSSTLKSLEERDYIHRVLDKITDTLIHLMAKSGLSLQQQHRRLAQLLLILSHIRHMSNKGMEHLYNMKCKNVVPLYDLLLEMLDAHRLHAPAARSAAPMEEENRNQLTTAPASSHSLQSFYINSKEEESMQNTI
compound,measurement,setting,value
C=CCc1cc(S(=O)(=O)c2ccc(O)c(CC=C)c2)ccc1O,outcome,[1],inactive
same,outcome,[2],inactive
same,AC50,[3],160 µM (active)
same,outcome,[4],inactive
same,AC50,[5],8.75 µM (active)
same,outcome,[6],inactive
same,outcome,[7],inactive
same,outcome,[8],inactive
same,AC50,[9],3.5 µM (active)
same,outcome,[10],inactive
same,AC50,[11],8.4 µM (active)
same,AC50,[12],8.79 µM (active)
same,AC50,[13],17.4 µM (active)
same,AC50,[14],2.71 µM (active)
same,outcome,[15],inactive
same,AC50,[16],5.26 µM (active)
same,AC50,[17],19.2 µM (active)
same,outcome,[18],inactive
CCN(CC)C(=S)SSC(=S)N(CC)CC,outcome,[1],inactive
same,outcome,[2],inactive
same,AC50,[3],30.8 µM (active)
same,outcome,[4],inactive
same,outcome,[13],inactive
same,AC50,[16],34.9 µM (active)
same,AC50,[17],42.9 µM (active)
same,AC50,[18],5.57 µM (active)
same,outcome,[19],inactive
CC(C)C(=O)Nc1ccc([N+](=O)[O-])c(C(F)(F)F)c1,AC50,[1],100 µM (active)
same,AC50,[2],40.2 µM (active)
same,outcome,[3],inactive
same,outcome,[4],inactive
same,outcome,[5],inactive
same,outcome,[6],inactive
same,outcome,[20],inactive
same,outcome,[9],inactive
same,outcome,[10],inactive
same,AC50,[12],26.3 µM (active)
same,AC50,[13],70.8 µM (active)
same,AC50,[14],27.2 µM (active)
same,outcome,[15],inactive
same,AC50,[16],53.9 µM (active)
same,AC50,[17],82.6 µM (active)
same,AC50,[18],100 µM (active)
same,outcome,[19],inactive
